High-throughput results: PubChem BioAssay, National Center for Advancing Translational Sciences (NCATS)
The list is not random: actives were taken first. Their share in the collection is about 19%.
TDP1 cell noCPT: qHTS for Inhibitors of human tyrosyl-DNA phosphodiesterase 1 (TDP1): qHTS in cells in absence of CPT; DT40 Tdp1-/- hTDP1 cells, no CPT, ATP luminescence, 48 h; Potency, µM (doses to about 46.2 µM), for the others: top-dose activity change, negative = growth inhibition, most hits filed as inhibitors; 420,000 tested, 15% active; also: potency is read from the fitted curve at half-maximal effect; nearly all actives have a fitted effect of over 55% in size
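DT40 Tdp1-/-;hTDP1 cells, no CPT (DMSO vehicle only), 400 cells/well; compounds pin-transferred; ≥48 hr, 37 °C; CellTiter-Glo 30 min RT dark, luminescence read.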
HT1080-NT tox: qHTS for induction of synthetic lethality in tumor cells producing 2HG: qHTS for the HT-1080-NT fibrosarcoma cell line | HT-1080-NT fibrosarcoma viability, CellTiter-Glo ATP luminescence, 48 h | Potency, µM (series often up to 46.1 µM), for inactives: at the top dose activity, negative = less viability, most hits filed as cytotoxic | 360,000 tested, 1.6% active | AID 686970, 2013;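 also: NT is the 2HG producing partner of a matched IDH1 knockdown line; potency is read from the fitted curve at half-maximal effect; 0% = DMSO-treated cells and -100% = media-only wells without cells; nearly all actives have a fitted effect of over 55% in size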
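Toxicity toward the 2HG-producing NT line was scored as %Activity, normalised to DMSO and no-cell wells, from CellTiter-Glo luminescence after 48 hours' treatment.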
DT40 TDP1 CPT: qHTS for Inhibitors of human tyrosyl-DNA phosphodiesterase 1 (TDP1): qHTS in cells in presence of CPT | Potency, µM (series often up to 46.2 µM), for inactives: top-dose activity change, negative = growth inhibition, hits mostly inhibitors | 420,000 tested, 12% active | chicken DT40 Tdp1-/-;hTDP1 cells + 20 nM CPT, ATP luminescence, 48 h; also: potency is read from the fitted curve at half-maximal effect; nearly all actives have a fitted effect of over 55% in size
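Chicken DT40 Tdp1-/- cells complemented with human TDP1, 400 cells/well, exposed to compounds plus 20 nM camptothecin for at least 48 h at 37 C; viability read as ATP content by CellTiter-Glo luminescence.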
HT1080 IDH1KD tx: qHTS for induction of synthetic lethality in tumor cells producing 2HG: qHTS for the HT-1080-IDH1KD cell line | HT-1080 IDH1 knockdown viability, ATP luminescence, 48 h | Potency, µM (doses to about 46.1 µM), without a hit: at the top dose activity, negative = toxicity, hits mostly cytotoxic | 360,000 tested, 2% active | AID 686971, 2013;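 also: potency is read from the fitted curve at half-maximal effect; 0% = DMSO wells and -100% = cell-free medium wells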
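Viability of IDH1-knockdown HT-1080 fibrosarcoma cells was assessed by CellTiter-Glo after 48 h at 37 °C with titrated compound; concentration-effect curves were classified by fit quality and response size.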
IL-1B inflam inh: qHTS for Inhibitors of Inflammasome Signaling: IL-1-beta AlphaLISA Primary Screen. THP-1 LPS/ATP IL-1B secretion, AlphaLISA, 16 h; stronger effect = lower value. activity change, % at 57.5 µM. 360,000 tested, 4.7% active. AID 743279, 2014; in the data active = activity change below about -50%; inconclusive = mostly about -30% to -49%
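Secreted IL-1B measured by AlphaLISA bead assay after 16 h compound exposure of THP-1 cells; compounds (final up to 57.5 uM) added 1 h before LPS (250 ng/mL) and ATP (1.25 mM) stimulation; lower signal means less secretion.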
The depositor's hits bear a star; ? = inconclusive; · = not tested or not shown; ! = not confirmed by another sample; [ ] = another dose, or the depositor's remark. Unless noted, calls follow the shape of the dose curve; as a rule, active = well fitted curve in the direction sought with a large enough effect; inconclusive = small, poorly fitted or top-dose-only effect, or another doubt; inactive = no such curve, though single readings can be large; an effect the other way counts as inactive or inconclusive. Unless noted, % is scaled to controls: 0 for no effect and ±100 for the full control effect.

SMILES	TDP1 cell noCPT	HT1080-NT tox	DT40 TDP1 CPT	HT1080 IDH1KD tx	IL-1B inflam inh
COc1ccc(-n2nc(C(=O)NCC(=O)N3CCC4(CC3)OCCO4)c3ccccc3c2=O)cc1OC	-16.7%	-11.6%	-4.3%	-0.9%	-2.2
CC1CN1c1cc2c(c3c1ccn3C)C1CCC2C1 (stereo not drawn)	8.2µM*	-0.4%	7.31µM*	5.3%	21.8
O=P(Oc1ccccc1)(Oc1ccccc1)N1CCN(c2ccc(F)cc2)CC1	?	?	?	?	-28.3
CCCCC1C(=O)NC(=S)N(C)C1=O (stereo not drawn)	-8.9%	6.8%	3.6%	21.0%	22.8
CN(C)CC(C(=O)Cc1ccccc1)c1ccccc1 (stereo not drawn)	0.651µM*	16.4µM*	0.92µM*	8.2µM*	-96.4*
O=C(Oc1ccccc1)N1CCC2(CC1)CCN(C(c1ccccc1)c1ccccc1)CC2	-10.4%	·	-3.0%	·	·
CN1CCCC2(CCN(C(=O)Oc3ccccc3)CC2)C1	-4.6%	·	13.6%	·	·
COC(=O)C1=C(c2cccc(OCc3ccccc3)c2)C[C@@H]2CC[C@H]1N2C(=O)NCCOc1ccccc1Cl	23.1µM*	-6.8%	?	-10.2%	-24.8
CCCNC(=O)N1[C@H]2CC[C@@H]1C(C(=O)OC)=C(c1ccc(S(C)(=O)=O)cc1)C2	3.0%	11.3%	-3.5%	13.6%	-2.3
Oc1ccccc1Cl	4.3%	1.1%	7.4%	1.0%	-1.9
CN1[C@@H]2CCC[C@H]1CC(=O)C2	-11.9%	22.1%	-4.7%	6.8%	11.8
O=P(C(Cl)Cl)(N1CCCCC1)N1CCCCC1	4.3%	14.6%	-3.0%	2.2%	0.1
Cc1ccc(-n2c(/C=C/c3ccccc3)nc3ccccc3c2=O)cc1Cl	23.1µM*	·	?	·	·
N#CC12CNCC1CN=N2 (stereo not drawn)	5.1%	10.6%	-1.3%	15.4%	2.9
Cc1ccc(NCc2cccn2-c2nnc(N3CCC(C(=O)NCc4ccc(OC(C)C)cc4)CC3)s2)cc1	18.4µM*	·	?	·	·
COc1ccc(-n2c(/C=C/c3cccc(F)c3)nc3ccccc3c2=O)cc1Cl	?	·	20.6µM*	·	·
[O-]c1ccccc1-[n+]1c(-c2ccccc2)cc(-c2ccccc2)cc1-c1ccccc1	2.06µM*	·	2.06µM*	?	-83.9*
CC1CCC2[C@@H](C)C(=O)OC3O[C@]4(C)CCC1C32OO4 (stereo partly drawn)	7.31µM*	-0.1%	?	-6.7%	-10.2
CCCCn1c(O)c(C(C)=NCCc2c[nH]c3ccccc23)c(=O)[nH]c1=O	16.4µM*	-11.1%	?	-6.1%	-8.8
CCOc1ccc(/C=C/c2nc(C#N)c(NCc3ccccc3)o2)cc1	1.16µM*	·	?	·	·
O=C1Nc2ccc(Br)cc2C(c2ccccc2)=NC1O (stereo not drawn)	?	-0.3%	?	1.4%	12.5
CC1N=C(c2ccccc2)c2cc(Br)ccc2NC1=O (stereo not drawn)	18.4µM*	3.5%	?	1.6%	18.1
C/C=C(\CC)C(=O)NC(N)=O	-13.1%	·	7.3%	·	·
N=Cc1c(O)n(-c2ccc(C34CC5CC(CC(C5)C3)C4)cc2)c(=O)[nH]c1=O	4.7%	-23.2%	13.8%	-21.6%	5.0
CC(C)C[C@H]1COc2cc(N3CCN(C)CC3)ccc2S(=O)(=O)N1	?	-12.6%	4.1%	-0.1%	1.8
SMILES	TDP1 cell noCPT	HT1080-NT tox	DT40 TDP1 CPT	HT1080 IDH1KD tx	IL-1B inflam inh
O=C1NC(=O)C(=Cc2ccc(-c3ccc(S(=O)(=O)N4CCOCC4)cc3)o2)C(=O)N1	?	14.9%	?	12.9%	-2.8
COc1cccc(-n2cnc3scc(-c4cccs4)c3c2=O)c1	?	-3.4%	?	3.0%[9.24 µM]	-64.4*
O=c1c2ccccc2nc(/C=C/c2ccccn2)n1-c1ccccc1	-19.5%	15.5%	-24.5%	14.2%	?
Oc1ccc2c3c1O[C@H]1c4[nH]c5ccccc5c4C[C@@]4(O)[C@@H](C2)N(CC2CC2)CC[C@]314	10.6%	?	19.5%	?	-61.3*
COc1cc(CN2CCN(c3cc(C)ccc3C)CC2)ccc1O	7.31µM*	-17.4%	7.31µM*	-0.8%	21.1
CN1CCN(c2c[nH]c(=O)[nH]c2=O)CC1	4.9%	1.7%	2.6%	3.2%	-12.7
Cn1cc(C2=C(c3cn(C4CCN(Cc5ccccn5)CC4)c4ccccc34)C(=O)NC2=O)c2ccccc21	-5.3%	·	4.9%	·	·
CSc1cccc(NC(=O)C2CCN(C(=O)c3cnn(-c4ccccc4)c3-n3cccc3)CC2)c1	18.4µM*	·	16.4µM*	·	·
O=c1c2ccccc2nc(-c2ccco2)n1-c1ccccc1	?	12.6%	?	12.2%	-11.0
O=C(CN1C(=O)CN=C(c2ccccc2)c2ccccc21)NCc1ccco1	-7.9%	-1.6%	-10.7%	-2.3%	0.0
O=c1[nH]c2ccccc2n1C1CCN(C(c2cccc3ccccc23)c2nnnn2-c2ccc3c(c2)OCCO3)CC1 (stereo not drawn)	2.59µM*	?	4.61µM*	?	-26.4
O=C(c1ccc(N2CC3CC(C2)c2cccc(=O)n2C3)c([N+](=O)[O-])c1)N1CCCC1 (stereo not drawn)	-7.9%	-11.6%	3.0%	0.5%	8.0
C=C(C)[C@H]1CN[C@H](C(=O)O)[C@H]1CC(=O)O	21.1µM*!	?	?	10.9%	19.2
O=C(NN=Cc1ccc(N(CCCl)CCCl)cc1)c1cccnc1	9.2µM*	-16.8%	7.31µM*	-21.3%	-1.4
Cc1cccc(C2CC(=O)Oc3c2c(=O)oc2ccccc32)c1 (stereo not drawn)	-2.5%	·	-13.0%	·	·
C[C@H]1C(=O)O[C@@H]2CCN3CC=C(COC(=O)[C@](C)(O)[C@]1(C)O)[C@H]23	?	23.0%	11.6µM*!	7.8%	3.7
O=P(Oc1ccc(Cl)cc1)(N1CC1)N1CC1	?	-0.5%	6.51µM*	-12.4%	9.8
